Screening data as filed in PubChem BioAssay.
AHR activator: activates the human aryl hydrocarbon receptor. P35869. AHR-responsive luciferase reporter cells, luminescence. activation, % at 5 µM. 2.5% of 320,000 active; in the data active = activation above about 47%;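 also: 0% = vehicle wells and 100% = reference agonist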
Target sequence (P35869 whole entry, looked up): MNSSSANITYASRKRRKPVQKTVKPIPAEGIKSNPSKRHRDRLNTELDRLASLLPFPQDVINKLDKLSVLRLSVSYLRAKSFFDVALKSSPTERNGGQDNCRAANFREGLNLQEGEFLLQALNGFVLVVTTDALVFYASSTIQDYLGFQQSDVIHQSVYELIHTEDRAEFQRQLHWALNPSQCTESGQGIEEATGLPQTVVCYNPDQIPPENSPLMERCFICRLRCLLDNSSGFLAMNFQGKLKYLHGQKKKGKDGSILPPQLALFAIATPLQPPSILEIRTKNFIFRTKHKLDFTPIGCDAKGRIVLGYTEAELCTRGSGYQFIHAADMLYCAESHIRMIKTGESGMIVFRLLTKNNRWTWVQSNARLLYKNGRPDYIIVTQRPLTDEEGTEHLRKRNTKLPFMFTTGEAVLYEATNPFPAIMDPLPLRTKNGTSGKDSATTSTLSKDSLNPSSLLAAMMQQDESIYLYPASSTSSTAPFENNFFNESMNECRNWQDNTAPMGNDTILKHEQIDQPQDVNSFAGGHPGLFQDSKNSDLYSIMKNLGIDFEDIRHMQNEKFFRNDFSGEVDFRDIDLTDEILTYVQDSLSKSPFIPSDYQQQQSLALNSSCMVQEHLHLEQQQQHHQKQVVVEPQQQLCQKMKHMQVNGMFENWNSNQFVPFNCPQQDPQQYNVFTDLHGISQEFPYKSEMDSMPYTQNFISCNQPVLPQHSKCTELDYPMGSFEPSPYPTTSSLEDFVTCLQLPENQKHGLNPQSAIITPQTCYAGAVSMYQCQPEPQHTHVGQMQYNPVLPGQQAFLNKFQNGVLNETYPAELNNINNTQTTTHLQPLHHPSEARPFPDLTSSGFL
NR0B1 inh: inhibits human nuclear receptor DAX1. 0.99% of 340,000 active. inhibition, % at 6.75 µM. HEK293 Gal4-DAX1 luciferase reporter, luminescence;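 active = inhibition above the mean over all tested compounds plus 3 SD, cut at about 4.2% in these data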;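 also: 0% = DAX1-transfected cells with DMSO and 100% = empty-vector control cells with DMSO; inhibition shows as a rise in luminescence from relieved DAX1 repression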
FXN GAA850 act: increases GAA850 frataxin promoter reporter activity; HEK293 lucGAA850 FXN promoter luciferase reporter, 24 h; percent of 10 µM SAHA response; activation, % at 6 µM; 0.56% of 360,000 active; AID 540364;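 active = activation above the average of all compounds screened plus 3 SD, cutoff fixed separately per campaign, cut at about 7.5% in these data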;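 also: 0% = DMSO wells and 100% = 10 µM SAHA wells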
HSF1 activator: increases HSF-1 driven luciferase reporter signal; AID 504408; NIH3T3-HGL HSF-1 luciferase reporter, MG132, 8 h; 100% = twice DMSO control signal; 1.7% of 300,000 active; activation, % at 9 µM;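 active = mean replicate activation of at least 50% with a set share of replicates each reaching 50%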;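 also: 0% = median of the neutral control wells and 100% = twice that signal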
HSF1 inhib: HSF1 inhibition | NIH3T3-HGL HSE-luciferase, MG132-induced, luminescence 8 h; hits give low values | activity change, negative = inhibition, % at 7.5 µM (by protocol) | 0.77% of 300,000 active | AID 2098;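 active = more than half of replicate wells show activity change below -50%, luminescence cut by over half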;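 also: luciferase reports HSF-1 transcriptional activity via heat shock element; 0% = median of DMSO wells and -100% = zero luminescence signal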
* marks the source's active call; other numbers are inactive results; nt = no result given. Compounds with a hit are over-represented: about 5.4% of the library has one in this group of screens.

SMILES | AHR activator | NR0B1 inh | FXN GAA850 act | HSF1 activator | HSF1 inhib
Cc1nc(NC(=O)COc2ccccc2)sc1C(=O)Nc1ccccc1 | 66.0* | -0.1 | -1.4 | 6.0 | -5.7
C=CCNc1nc(N)c(C(=C(C#N)C#N)c2ccc(Br)cc2)s1 | 57.2* | -0.5 | -1.4 | 0.7 | -6.2
COc1cccc2sc(NNC(=O)COc3ccccc3)nc12 | 51.1* | 0.3 | 0.0 | -3.5 | 0.5
CCN(C[C@H]1N[C@@](C)(C(=O)OC)[C@H]2C(=O)N(Cc3ccccc3)C(=O)[C@@H]12)C(=O)Nc1ccccc1 | 2.5 | 0.3 | 6.6 | nt | nt
O=C1c2ccccc2C(=O)N1CCCCN(C(=O)c1ccco1)c1ccc(Cl)cc1 | -2.6 | 1.8 | 0.0 | 26.1 | 12.8
O=c1c2cccnc2[nH]c(=S)n1CCCN1CCN(c2ccc(F)cc2)CC1 | 21.6 | -0.2 | -1.9 | 26.4 | 5.9
O=C(NCC1CCCO1)c1cc([N+](=O)[O-])ccc1Cl (centres undefined) | 2.1 | 0.2 | -0.2 | 0.9 | -1.0
O=C1NC(c2ccc3ccccc3c2)Nc2ccccc21 (centres undefined) | nt | 3.1 | -2.4 | nt | nt
COc1cccc(N2CCN(Cc3nnnn3C3CCCCC3)CC2)c1 | 1.1 | 1.3 | -0.8 | -67.5 | -60.3*
O=C(NCc1ccccc1)c1cc(C2CCCCN2C(=O)c2ccccc2)on1 (centres undefined) | nt | nt | -0.2 | nt | nt
CCCCNC1=CC(=O)C(=O)c2ccccc21 | 52.5* | 1.1 | -0.9 | 26.4 | 2.3
COc1ccc(NC(=O)c2ccc(NC(=O)CSc3nc(N)cc(=O)[nH]3)cc2)cc1 | 0.8 | -0.1 | 1.4 | nt | nt
O=C1NC(=O)C([N+](=O)[O-])=C(O)C1=O | nt | 0.6 | -0.8 | nt | nt
CN(C)C(=O)CSc1nnc2sc3ccccc3n12 | 57.5* | 1.8 | 0.6 | 36.5 | 8.0
CC(C)CNS(=O)(=O)c1ccc(CCC(=O)N2CCCC2)cc1 | -0.6 | -1.5 | 3.5 | -5.3 | -4.0
CN(c1ccccc1)S(=O)(=O)c1nnc(NC(=O)COc2ccccc2F)s1 | 1.2 | -0.9 | 0.0 | -78.2 | -72.1*
NNC(=O)C(=O)NCCCN1CCOCC1 | -1.0 | 5.7* | 0.6 | 8.7 | 1.2
CNC(=S)Nc1ccc(OC)c(OC)c1 | -1.1 | 0.7 | 2.1 | 0.3 | -14.3
Cc1ccc(NC(=O)C2C(=O)N(C)c3ccccc32)cc1 (centres undefined) | 72.6* | -0.9 | 1.1 | -1.4 | -2.5
N#C/C(=C\c1cccn1S(=O)(=O)c1cccc([N+](=O)[O-])c1)S(=O)(=O)c1ccc(F)cc1 | nt | nt | -0.3 | nt | nt
C=CCn1cccc(C(=O)Nc2cc(OC)ccc2OC)c1=O | 59.6* | -0.8 | 2.8 | -0.7 | 2.2
COc1ccc(Nc2oc(-c3ccc(OC)cc3)nc2C#N)cc1 | 15.1 | -0.3 | 2.5 | 67.7* | 52.9
COc1ccc2c(=O)c3c(=O)n(CCc4ccccc4)c(C(C)C)nc3oc2c1 | 1.8 | 4.7* | -1.4 | -4.7 | -0.6
CC1CCN(S(=O)(=O)c2ccc(C(=O)N3CCCC3C(=O)O)cc2)CC1 (centres undefined) | -1.7 | -0.3 | 0.1 | nt | nt
CN(C)c1ccc(C(=S)Nc2ccccc2)cc1 | 17.8 | -1.3 | -9.2 | -84.7 | -81.7*
SMILES | AHR activator | NR0B1 inh | FXN GAA850 act | HSF1 activator | HSF1 inhib
CCCOc1c(Br)cc(C(=O)OCC(=O)NC(=O)c2cccn2C)cc1OC | 2.6 | -0.5 | 0.8 | nt | nt
O=C(COC(=O)/C=C/c1cccc([N+](=O)[O-])c1)NCCCN1CCCC1=O | 0.6 | -0.5 | -0.4 | 25.3 | 1.6
COc1ccc(/C=N/N(C(C)=O)c2nc(-c3ccc(C)cc3)cs2)cc1 | 12.9 | 2.1 | -1.1 | 4.7 | -6.1
CC1CCN(C(=O)c2ccc3c(Cl)c4c(nc3c2)CCCC4)CC1 | 0.7 | 1.3 | -0.5 | 302.3* | 193.9
O=C(Cn1c(=O)oc2cc(S(=O)(=O)N3CCCC3)ccc21)Nc1ccccn1 | nt | nt | -0.7 | nt | nt
COC(=O)c1cc(S(=O)(=O)NCc2cc(OC)c(OC)c(OC)c2)cn1C | 0.3 | 0.4 | -0.1 | -8.2 | -0.8
CC(C)CC(=O)N1CCN(c2ccc([N+](=O)[O-])c(NCc3ccccc3)c2)CC1 | 47.8* | -1.2 | 1.0 | 9.6 | 7.0
Cn1cc(C(=O)N/N=C/c2cccs2)c2ccccc21 | 108.7* | 0.6 | 6.5 | 22.5 | 19.3
CCNC(=O)N(C)c1nncnc1C(=O)NC | nt | 0.7 | 2.0 | 2.3 | -2.4
Clc1ccccc1C1CC(c2ccccc2)=Nc2ccccc2N1 (centres undefined) | 13.9 | 4.8* | 4.8 | 31.5 | 12.3
C=CCOc1ccccc1C(=O)/C=C1/C(=O)Nc2ccccc21 | 38.0 | -1.2 | 4.7 | 113.4* | 99.4
CC(C)NC(=O)C1(C)CCN1C/C=C/c1ccccc1 (centres undefined) | nt | nt | 0.5 | nt | nt
N=C1C(c2nc3ccccc3s2)=C(O)CN1C1CCC(O)CC1 (centres undefined) | 39.6 | nt | nt | -1.7 | 0.7
